In PubChem BioAssay (Tox21):
“And” between values parts separate entries of the source, which are not always exact repeats. Equal entries are not always repeated. Results filed as inconclusive are left out. A call without a number means that no potency is given here. Unmarked numbers belong to inactive results. The source made the active and inactive calls. The call rests on the fitted dose curve; in most records, active means well fitted activation curve with a large enough effect in the repeat runs; inconclusive means weak or mixed curves; inactive means flat fitted curve, though single readings scatter.

Test: A CellTox Green Cytotoxicity Assay to monitor cytotoxicity in HepG2 cells - 40 hour (AID 1224879); further: nearly all actives have a fitted effect of over 40% in size
Details: CellTox Green fluorescence; series mostly up to 76.8 µM
From the text: National Center for Advancing Translational Sciences [NCATS]
NIH Chemical Genomics Center [NCGC]
U.S. Environmental Protection Agency [EPA]
National Institutes of Environmental Health Sciences [NIEHS]
National Toxicology Program [NTP]
Cell-based models are critical for drug discovery. Determining the natural cytotoxic effects resulting from test compounds is an essential research activity. A CellTox Green Cytotoxicity Assay to monitor cytotoxicity in real time of continues cell culture during 40 hours of the compound treatment was used to screen Tox21 10K library compounds in HepG2 cells. CellTox Green Cytotoxicity Assay is a nonlytic, homogeneous, biofluorescent method to measure cytotoxicity in cell culture after experimental manipulation. The assay system uses a proprietary asymmetric cyanine dye that is excluded from viable cells but preferentially stains the dead cell's DNA. […] Viable cells produce no appreciable increases in fluorescence. Therefore, the fluorescence signal produced by the binding interaction with dead cell DNA is proportional to cytotoxicity.
The mixture of HepG2 cell suspension and reagents were dispensed at 600cells/6 ul/well in 1536-well tissue culture treated black solid bottom plates using a Multidrop dispenser. After the assay plates were incubated at a 37 C/5% CO2 incubator for 5 hours, 23 nL of compounds dissolved in DMSO, positive and negative controls was transferred to the assay plate by a pintool work station. The plates were incubated at 37 C for 40 hours. The fluorescence intensity were measured at 0h, 8h, 16h, 24h, 32h and 40h time points using ViewLux plate reader during compound treatment.
Potency means the concentration at half of the fitted maximal effect.

Q: Which Potency does the source give for `CCOC(=O)NC(O)C(Cl)(Cl)Cl` (stereo not given) here?
A: inactive

Q: For `O=P(OCC(Br)CBr)(OCC(Br)CBr)OCC(Br)CBr` (stereo not given), which Potency is on record?
A: inactive

Q: For `CN1C[C@H](C(=O)N[C@]2(C)O[C@@]3(O)[C@@H]4CCCN4C(=O)[C@H](Cc4ccccc4)N3C2=O)C=C2c3cccc4[nH]cc(c34)C[C@H]21`, which Potency is on record?
A: inactive

Q: Which Potency does the source give for `Cc1cnc(C2=NC(C)(C(C)C)C(=O)N2)c(C(=O)O)c1` (stereo not given) here?
A: inactive

Q: For `OCCSSCCO`, which Potency is on record?
A: inactive

Q: For `CCCCCCCCn1sccc1=O`, which Potency is on record?
A: 43.7 µM (active) and 20.4 µM (active)

Q: For `COC1CC(=C(c2cccs2)c2cccs2)C[N+](C)(C)C1` (stereo not given), which Potency is on record?
A: inactive

Q: Which Potency does the source give for `CC(C)[C@@H](C(=O)O[C@@H](C#N)c1cccc(Oc2ccccc2)c1)c1ccc(Cl)cc1` here?
A: inactive

Q: For `CCc1cnc(C2=NC(C)(C(C)C)C(=O)N2)c(C(=O)O)c1` (stereo not given), which Potency is on record?
A: inactive

Q: For `O=C(O)C(Cl)(Cl)Br`, which Potency is on record?
A: inactive

Q: Which Potency does the source give for `C1CCNCC1` here?
A: inactive

Q: Which Potency does the source give for `CC[N+]1(C)CCCC(OC(=O)C(O)(c2ccccc2)c2ccccc2)C1` (stereo not given) here?
A: inactive

Q: Which Potency does the source give for `C=CC(C)(CCC=C(C)C)OC(=O)c1ccccc1N` (stereo not given) here?
A: inactive

Q: Which Potency does the source give for `CC(CC(C(N)=O)(c1ccccc1)c1ccccc1)N(C)C` (stereo not given) here?
A: inactive

Q: With `Nc1ccc2c(c1)Cc1ccccc1-2` as the molecule, how does the Potency read?
A: inactive

Q: With `O=S(=O)(Cl)Cl` as the molecule, how does the Potency read?
A: inactive

Q: With `CCCN(CCC)c1c([N+](=O)[O-])cc(C(C)C)cc1[N+](=O)[O-]` as the molecule, how does the Potency read?
A: inactive

Q: Which Potency does the source give for `C[C@H](N)[C@H](O)c1ccc(O)c(O)c1` here?
A: 23.9 µM (active)

Q: Which Potency does the source give for `CCOP(=S)(OCC)SCSc1cc(Cl)ccc1Cl` here?
A: inactive

Q: With `CC(=O)OC(c1ccccc1)C(Cl)(Cl)Cl` (stereo not given) as the molecule, how does the Potency read?
A: 21.9 µM (active)

Q: Which Potency does the source give for `CCOP(=S)(OCC)Oc1ccc(S(C)=O)cc1` (stereo not given) here?
A: inactive

Q: Which Potency does the source give for `CCCCC1C(=O)NC(=O)N(C2CCCCC2)C1=O` (stereo not given) here?
A: inactive

Q: For `C[N+](C)(C)CCOC(=O)C(O)(c1ccccc1)c1ccccc1`, which Potency is on record?
A: inactive

Q: With `Cc1ncc(C[n+]2csc(CCO)c2C)c(N)n1` as the molecule, how does the Potency read?
A: inactive

Q: With `CCCCCCCCCCCCN=C(N)N` as the molecule, how does the cytotoxicity increase read?
A: -4.41% [at 2.72 µM]

Q: For `Cc1cccc(C)c1NC1=NCCCS1`, which Potency is on record?
A: inactive

Q: Which Potency does the source give for `CON(C)C(=O)Nc1ccc(Cl)cc1` here?
A: inactive

Q: Which Potency does the source give for `CCCCCCCCCCCC[N+](C)(C)CCOc1ccccc1` here?
A: 12.3 µM (active) and 6.74 µM (active)

Q: Which Potency does the source give for `CC(C)(C)N(NC(=O)c1ccc(Cl)cc1)C(=O)c1ccccc1` here?
A: inactive

Q: Which Potency does the source give for `C1CS1` here?
A: inactive

Q: For `O=C(O)CCCOc1ccc(Cl)cc1Cl`, which Potency is on record?
A: inactive

Q: For `COc1cc(CC#N)cc(OC)c1OC`, which Potency is on record?
A: inactive

Q: For `NP(N)(=O)NC(=O)c1ccc(F)cc1`, which Potency is on record?
A: inactive

Q: With `N#CC(C#N)=Cc1ccc(O)c(O)c1` as the molecule, how does the Potency read?
A: inactive

Q: For `CN(C1CCCCC1)C1CCCCC1`, which Potency is on record?
A: inactive

Q: With `COc1ccccc1N1CCNCC1` as the molecule, how does the Potency read?
A: inactive

Q: For `CC1(C)CC(=O)CC(C)(C)N1[O]`, which Potency is on record?
A: inactive

Q: For `O=C(O)c1cc(I)cc(I)c1I`, which Potency is on record?
A: inactive

Q: With `COC1=CC(=O)O[C@@H](/C=C/c2ccc3c(c2)OCO3)C1` as the molecule, how does the Potency read?
A: inactive

Q: Which Potency does the source give for `CCCCCCCCCCCCCCCl` here?
A: inactive
